Source: PubChem BioAssay (National Center for Advancing Translational Sciences (NCATS))
VDR inh – Inhibitors of the vitamin D receptor (VDR): qHTS; Vitamin D3 receptor (Homo sapiens), P11473; VDR-SRC2-3 peptide fluorescence polarization, 2 h; Potency, µM, most hits filed as inhibitors; 400,000 tested, 0.93% active; AID 504847, 2011
Target sequence (P11473 whole entry, looked up): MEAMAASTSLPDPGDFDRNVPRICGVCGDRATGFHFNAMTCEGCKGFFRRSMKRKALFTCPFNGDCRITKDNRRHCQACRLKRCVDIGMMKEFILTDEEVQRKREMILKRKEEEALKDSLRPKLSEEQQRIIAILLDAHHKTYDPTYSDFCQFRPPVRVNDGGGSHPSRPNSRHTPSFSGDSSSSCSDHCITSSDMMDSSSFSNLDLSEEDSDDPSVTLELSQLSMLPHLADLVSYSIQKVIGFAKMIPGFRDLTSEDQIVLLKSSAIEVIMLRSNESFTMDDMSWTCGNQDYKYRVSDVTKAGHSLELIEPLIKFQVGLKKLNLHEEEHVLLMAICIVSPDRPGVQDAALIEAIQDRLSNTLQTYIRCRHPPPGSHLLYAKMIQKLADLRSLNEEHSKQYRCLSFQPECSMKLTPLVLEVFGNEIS
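Fluorescence polarization assay measuring small-molecule disruption of VDR binding to the coregulator peptide SRC2-3. Compounds were pin-transferred (23 nl) into the reagent mix and incubated 2 h at room temperature before reading.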
G9a block – qHTS Assay for Inhibitors of Histone Lysine Methyltransferase G9a. AID 504332, 2011. Histone-lysine N-methyltransferase EHMT2 (Homo sapiens), Q96KQ7. 350,000 tested, 8.8% active. Potency, µM (series often up to 102 µM), most hits filed as inhibitors. G9a H3K9 monomethylation, AlphaScreen, 2 h; note: nearly all actives have a fitted effect of over 75% in size
Target sequence (Q96KQ7 913-1193 limits assumed): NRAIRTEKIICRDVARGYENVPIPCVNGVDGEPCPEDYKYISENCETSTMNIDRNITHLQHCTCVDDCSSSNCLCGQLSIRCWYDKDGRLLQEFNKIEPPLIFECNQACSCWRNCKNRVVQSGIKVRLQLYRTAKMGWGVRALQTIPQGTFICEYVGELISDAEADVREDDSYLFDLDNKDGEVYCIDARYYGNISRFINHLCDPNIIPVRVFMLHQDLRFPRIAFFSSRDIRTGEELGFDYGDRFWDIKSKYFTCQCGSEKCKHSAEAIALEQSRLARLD
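Compounds were preincubated with 20 nM G9a for 15 min, after which biotinylated H3K9 peptide (500 nM) and SAM (20 uM) started a 2 h room-temperature reaction. Monomethylated product was quantified by antibody-based AlphaScreen chemiluminescence.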
JMJD2A Tudor inh – qHTS Assay for Inhibitors of JMJD2A-Tudor Domain. Lysine-specific demethylase 4A (Homo sapiens), O75164. AlphaScreen JMJD2A-Tudor / H3K4me3 peptide binding. Potency, µM (highest dose often 114 µM), actives largely listed as inhibitors. 390,000 tested, 4.4% active; note: nearly all actives have a fitted effect of over 50% in size
PLK1 PBD inh – qHTS for Inhibitors of PLK1-PDB (polo-like kinase 1 - polo-box domain): Primary Screen. AID 720504, 2013. Potency, µM, actives largely listed as inhibitors. 360,000 tested, 2.8% active. Serine/threonine-protein kinase PLK1 (Homo sapiens), P53350. Plk1 PBD binding of FITC phosphopeptide, fluorescence polarization; note: series mostly up to about 57 µM; nearly all actives have a fitted effect of over 65% in size
HP1b chromo inh – HTS for Inhibitors of HP1-beta Chromodomain Interactions with Methylated Histone Tails; AlphaScreen HP1-beta / biotin-H3K9me3 peptide binding; AID 540317, 2011; Potency, µM (titrated, usually from 114 µM), hits mostly inhibitors; 390,000 tested, 0.56% active; Chromobox protein homolog 1 (Homo sapiens), P83916; note: nearly all actives have a fitted effect of over 70% in size
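HP1-beta protein (50 nM final) preincubated 30 min at room temperature with biotinylated H3(1-18)K9me3 peptide (50 nM) in PBS pH 7.4, 0.01% Tween-20, then compound added for 30 min. AlphaScreen streptavidin donor/nickel chelate acceptor beads (10 ug/mL final), 30 min dark, luminescence read.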
BAZ2B inh – qHTS Assay for Inhibitors of BAZ2B; Potency, µM (highest dose often 114 µM), most hits filed as inhibitors; 360,000 tested, 4.4% active; AlphaScreen BAZ2B-H3K14Ac peptide displacement; AID 504333, 2011; Bromodomain adjacent to zinc finger domain protein 2B (Homo sapiens), Q9UIF8; note: nearly all actives have a fitted effect of over 60% in size
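Multi-concentration screen (max 110 uM) measuring displacement of acetylated histone H3 peptide from BAZ2B by AlphaScreen, using 50 nM protein, 50 nM peptide and 10 ug/mL streptavidin donor plus Ni-chelate acceptor beads.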
Each line names hits and unclear results; the compound was inactive in the other large screens. A selection: hits, their analogues and other compounds. The true share with any hit is near 11%. Calls come from the whole dose curve; as a rule, active = well fitted curve in the direction sought with a large enough effect; inconclusive = small, poorly fitted or top-dose-only effect, or another doubt; inactive = no such curve, though single readings can be large; an effect the other way counts as inactive or inconclusive.

O=C(O)c1c[nH]ccc1=O	G9a block inconclusive, JMJD2A Tudor inh 7.1µM, BAZ2B inh inconclusive
Cc1ccn2c(NC3CCCC3)c(-c3ccncc3)nc2c1	none
CCc1ccc(NC(=O)CSc2nnc(-c3cc4occc4n3C)n2-c2ccccc2C)cc1	none (no result: PLK1 PBD inh)
CS(=O)(=O)N(CC(=O)NCc1ccccn1)Cc1ccc(Cl)cc1	G9a block inconclusive, JMJD2A Tudor inh 11µM, BAZ2B inh inconclusive
CCOC(=O)C1CCN(C(=O)CN2C(=O)COc3ccc(C(C)(C)C)cc32)CC1	JMJD2A Tudor inh 79.4µM
Cn1c(=O)oc2cc(S(=O)(=O)N3CCCC(C(=O)NCc4ccc(F)cc4)C3)ccc21 (stereo not drawn)	none (no result: PLK1 PBD inh)
C=CCN1C(c2ccc(OCC)cc2)=CS/C1=C(\C#N)c1nnc2n1CCCCC2	G9a block 3.55µM, JMJD2A Tudor inh inconclusive, BAZ2B inh inconclusive
Cc1ccccc1OCC(=O)OCC(=O)c1ccc[nH]1	none
CCCCN(CCCNC(=O)C1CCN(S(=O)(=O)CC)CC1)c1ccccc1	G9a block 7.08µM
CCOC(=O)c1c(CN2CCOCC2)oc2ccc(OC(C)=O)cc12	none (no result: G9a block)
O=C(N/N=C/c1cc2c(cc1Br)OCO2)c1cc2ccccc2o1	G9a block 40µM
COc1ccc(/C=C/C(=O)NCCN2CCOCC2)cc1OC	G9a block inconclusive, JMJD2A Tudor inh inconclusive, PLK1 PBD inh 17µM
CCOC(=O)CSc1nc2ccccc2c(=O)n1CCC(=O)NCCc1ccc(OC)c(OC)c1	none
CC(=O)/C(N=Nc1ccc2c(c1)OCCO2)=C(\C)O	JMJD2A Tudor inh inconclusive
Cn1c(C(=O)Nc2ccc3c(c2)OCCO3)cc2sccc21	G9a block 50µM, JMJD2A Tudor inh inconclusive, BAZ2B inh inconclusive
Fc1cccc(NCc2ccccc2-c2nnc(-c3ccccc3Cl)o2)c1	none (no result: PLK1 PBD inh)
COc1cccc(CNC(=O)[C@@H]2CCCN2C(=O)[C@@H]2CCCN2C(=O)OC(C)(C)C)c1	none (no result: VDR inh, G9a block, JMJD2A Tudor inh, HP1b chromo inh, BAZ2B inh)
O=C(O)CSc1c2c(nc3cc(C(=O)Nc4cccc(C(F)(F)F)c4)ccc13)CCC2	G9a block 40µM, JMJD2A Tudor inh 79µM, PLK1 PBD inh inconclusive, BAZ2B inh 71µM
O=C(CSc1ncc2c(n1)-c1ccccc1N(Cc1ccc(Cl)cc1)S2(=O)=O)c1ccccc1	none (no result: PLK1 PBD inh)
CNc1ccc(-c2cccc([N+](=O)[O-])c2)cn1	none (no result: VDR inh, G9a block, JMJD2A Tudor inh, HP1b chromo inh, BAZ2B inh)
Cc1cc2oc(C(=O)N(Cc3ccc(N(C)C)cc3)Cc3ccco3)c(C)c2cc1Cl	G9a block 13µM, JMJD2A Tudor inh 13µM, HP1b chromo inh inconclusive, BAZ2B inh 13µM (no result: PLK1 PBD inh)
CCN=C1S/C(=C\c2cn(C(C)=O)nc2-c2ccccc2)C(=O)N1CC	none
C/C(=N\Nc1ccc(F)cc1)c1ccc(N2CCOCC2)c(F)c1	G9a block 28µM, PLK1 PBD inh inconclusive
COc1ccccc1NC(=S)N(CCc1c(C)[nH]c2ccccc12)Cc1cccs1	G9a block inconclusive, JMJD2A Tudor inh inconclusive
COc1cccc(NC(=O)CSC(N)=O)c1	VDR inh 22µM
Oc1c(Br)cc(Br)c2cccnc12	VDR inh inconclusive, JMJD2A Tudor inh 40µM (no result: BAZ2B inh)
O=[N+]([O-])c1ccc(C[n+]2ccccc2)cc1	none
C=C1CC(Cn2cc(Br)c(=O)[nH]c2=O)(c2ccc(-c3ccccc3)cc2)OC1=O (stereo not drawn)	VDR inh inconclusive, PLK1 PBD inh 24µM (no result: G9a block, BAZ2B inh)
CCOC(=O)c1c(NC(=O)Nc2ccccc2)sc(C)c1C	G9a block 39.8µM, PLK1 PBD inh inconclusive
COc1ccccc1C=NNC(=O)NN=Cc1ccccc1OC	none (no result: G9a block, BAZ2B inh)
S=c1[nH]nc(Cc2cccs2)n1-c1ccccc1	JMJD2A Tudor inh 7.9µM
Cc1cc(=O)n2nc(-c3ccccc3)sc2c1C#N	VDR inh inconclusive, JMJD2A Tudor inh inconclusive, PLK1 PBD inh 21µM
COc1ccc(-c2c3c(=O)n(C)c(=O)n(C)c3cn2Cc2cccnc2)cc1	G9a block 10µM
O=C1NC[C@@H](CCCCN2C[C@H](Cc3ccccc3)N(CCc3ccc(O)cc3)C(=O)C2=O)N(CCc2ccccc2)C1=O	none (no result: VDR inh, G9a block, JMJD2A Tudor inh, HP1b chromo inh, BAZ2B inh)
Cc1c(Cl)cccc1NC(=O)Cn1c(=O)nc(-c2ccccc2)c2ccccc21	none (no result: PLK1 PBD inh)
O=c1[nH]nc(-c2cc(-c3ccccc3)nc3ccccc23)o1	none (no result: VDR inh, G9a block, JMJD2A Tudor inh, HP1b chromo inh, BAZ2B inh)
CCCCOC(=O)c1cc(-c2ccc(/C=N/n3cnnc3)o2)ccc1Cl	JMJD2A Tudor inh 56µM (no result: G9a block, BAZ2B inh)
COc1ccc(OC)c(N2Cc3cc(C)c(C)cc3C2)c1	G9a block 13µM, JMJD2A Tudor inh inconclusive, BAZ2B inh inconclusive
COc1cccc(CNc2ccc(F)c(Cl)c2)c1	G9a block 50µM, BAZ2B inh inconclusive
Oc1ccccc1-c1nc(-c2cccs2)c(-c2cccs2)[nH]1	JMJD2A Tudor inh inconclusive, BAZ2B inh inconclusive (no result: PLK1 PBD inh)
Cc1nc2c(C(=O)NCCCN(CC(C)C)CC(C)C)cnn2c(C)c1Cc1c(F)cccc1Cl	none (no result: PLK1 PBD inh)
COc1ccc(OC)c(NC(=O)C2=C(C)C(=O)OC23CCCCCC3)c1	none (no result: PLK1 PBD inh)
O=C(O)c1cccc(O)c1O	JMJD2A Tudor inh inconclusive (no result: G9a block, BAZ2B inh)
CC(S(=O)(=O)c1ccccc1)S(=O)(=O)c1ccccc1	none (no result: VDR inh, G9a block, JMJD2A Tudor inh, HP1b chromo inh, BAZ2B inh)
O=C(CSc1ccc(Br)cc1)NCC1CCCO1 (stereo not drawn)	G9a block 39.8µM
COc1ccccc1C1/C(=C(\O)c2ccc3c(c2)OCCO3)C(=O)C(=O)N1CCCN(C)C (stereo not drawn)	none (no result: VDR inh, JMJD2A Tudor inh, PLK1 PBD inh, HP1b chromo inh)
COc1ccccc1CNC(=O)Nc1cccs1	JMJD2A Tudor inh 56µM, HP1b chromo inh inconclusive, BAZ2B inh inconclusive
CN(C)c1ccc(CN(Cc2ccco2)C(=O)c2ccc(C(C)(C)C)cc2)cc1	G9a block 11µM, JMJD2A Tudor inh 13µM, HP1b chromo inh inconclusive, BAZ2B inh 11µM (no result: PLK1 PBD inh)
COc1ccccc1N1CCN(/N=C/C=C\c2ccco2)CC1	G9a block 35µM, JMJD2A Tudor inh 56µM, BAZ2B inh 50µM
COCCNC(=S)N(CCc1c(C)[nH]c2ccc(F)cc12)Cc1ccc(C)cc1	JMJD2A Tudor inh inconclusive, BAZ2B inh inconclusive
COc1ccc(C(=O)C[N+]2(C)CCOCC2)cc1	G9a block 12.6µM, JMJD2A Tudor inh 22.4µM, BAZ2B inh inconclusive
